Experimental data as given in PubChem BioAssay AID1347165 (National Center for Advancing Translational Sciences (NCATS), 2019).
Hit rate of the full screen: of about 220,000 compounds, about 5,700 (2.6%) were called active. Inconclusive results (about 18%) are left out. The call rests on the fitted dose curve; in most records, active means well fitted inhibition curve with a large enough effect; inconclusive means small, poorly fitted or top-dose-only effect; inactive means no such curve, though single readings can be large or run the other way. The entries come from a sample that favours actives as a whole. Entries that show only a call come without a potency.

The compounds below were run against Lysine-specific demethylase 5B (Homo sapiens) (UniProt Q9UGL1) (assay: Primary screen for KDM5B Histone Demethylases FDH-coupled qHTS). Settings: FDH-coupled NADH fluorescence (FDH is formaldehyde dehydrogenase); series mostly up to 57.7 µM.
Sequence of Lysine-specific demethylase 5B (Homo sapiens) (Q9UGL1 whole entry, looked up, the tested form may be a part): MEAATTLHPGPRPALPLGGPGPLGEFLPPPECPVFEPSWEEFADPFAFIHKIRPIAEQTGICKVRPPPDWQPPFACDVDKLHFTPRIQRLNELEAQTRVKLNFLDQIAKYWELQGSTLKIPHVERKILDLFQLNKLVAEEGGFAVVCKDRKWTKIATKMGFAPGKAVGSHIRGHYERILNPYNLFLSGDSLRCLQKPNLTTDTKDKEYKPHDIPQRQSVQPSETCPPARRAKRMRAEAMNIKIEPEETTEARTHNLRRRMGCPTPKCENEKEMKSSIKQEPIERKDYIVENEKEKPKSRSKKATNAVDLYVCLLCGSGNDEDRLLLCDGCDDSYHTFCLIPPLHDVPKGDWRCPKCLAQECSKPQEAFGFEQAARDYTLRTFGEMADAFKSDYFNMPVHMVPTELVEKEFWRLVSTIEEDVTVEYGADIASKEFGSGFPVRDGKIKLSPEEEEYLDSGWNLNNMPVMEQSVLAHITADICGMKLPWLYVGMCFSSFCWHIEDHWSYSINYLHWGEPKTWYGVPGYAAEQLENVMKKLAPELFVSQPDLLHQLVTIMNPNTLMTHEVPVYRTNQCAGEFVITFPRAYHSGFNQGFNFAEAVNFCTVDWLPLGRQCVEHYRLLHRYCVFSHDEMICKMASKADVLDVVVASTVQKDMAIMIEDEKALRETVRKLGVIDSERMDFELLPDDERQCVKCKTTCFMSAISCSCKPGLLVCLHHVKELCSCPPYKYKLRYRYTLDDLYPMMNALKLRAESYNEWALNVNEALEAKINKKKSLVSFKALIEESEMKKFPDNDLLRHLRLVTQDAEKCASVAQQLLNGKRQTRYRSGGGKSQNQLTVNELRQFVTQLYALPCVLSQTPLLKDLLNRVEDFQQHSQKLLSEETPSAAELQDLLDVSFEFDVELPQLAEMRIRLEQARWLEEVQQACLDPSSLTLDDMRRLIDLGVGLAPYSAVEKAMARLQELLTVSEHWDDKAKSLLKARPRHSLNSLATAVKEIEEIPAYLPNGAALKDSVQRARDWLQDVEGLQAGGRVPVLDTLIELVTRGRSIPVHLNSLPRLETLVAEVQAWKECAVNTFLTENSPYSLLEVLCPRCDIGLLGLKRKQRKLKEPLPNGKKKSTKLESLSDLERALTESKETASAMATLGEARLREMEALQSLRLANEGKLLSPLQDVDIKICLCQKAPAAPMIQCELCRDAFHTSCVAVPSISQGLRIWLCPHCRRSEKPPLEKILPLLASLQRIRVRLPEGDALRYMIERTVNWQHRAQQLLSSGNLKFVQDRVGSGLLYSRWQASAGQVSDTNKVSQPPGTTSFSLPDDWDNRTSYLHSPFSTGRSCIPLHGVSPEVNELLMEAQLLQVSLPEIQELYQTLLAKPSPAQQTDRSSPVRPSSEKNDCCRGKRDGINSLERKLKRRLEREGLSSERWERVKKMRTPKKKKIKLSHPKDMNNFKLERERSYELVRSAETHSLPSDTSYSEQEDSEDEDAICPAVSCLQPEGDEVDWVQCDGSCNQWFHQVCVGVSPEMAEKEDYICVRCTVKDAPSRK
Method in brief: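 Inhibition is measured as reduced NADH fluorescence generation from FDH coupling to formaldehyde release. Truncated KDM5BΔAP at 200 nM final acts on H3K4me3 peptide (12.5 µM in substrate mix) in pH 7.5 HEPES buffer with Tween-20, 30 min, room temperature.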
Further: nearly all actives have a fitted effect of over 70% in size.
Potency means the concentration at half of the fitted maximal effect.

SMILES | Potency
CC(C)(C)c1ccc(C(=O)Nc2nc3c(s2)C[C@@H]2[C@](C)(CO)[C@H](O)CC[C@@]2(C)[C@@H]3CC(=O)NCc2cccs2)cc1 | 14.1 µM (active)
CNCCCNC(=O)C(=O)Nc1cccc2[nH]ccc12 | inactive
NC(=O)c1cccc(-c2ncc3c(n2)OCCN(Cc2ccccc2)C3=O)c1 | inactive
CC(C)NC(=O)C1CCc2nnc(CNC(=O)c3ccc(Cl)cc3Cl)n21 (stereo unspecified) | inactive
CCOc1ccc(CC(=O)N[C@@H]2CN(c3ncccn3)C[C@H]2CN(C)C)cc1 | 25.1 µM (active)
COc1ccc(C(C)=O)cc1CSCc1coc(-c2ccc(C)cc2)n1 | inactive
CCc1ccc(C(=O)Nc2ccccc2O)o1 | inactive
CC(NC(=O)c1ccc(SC(F)(F)F)cc1)c1ccccn1 (stereo unspecified) | inactive
O=C(NCc1ccc(F)cc1F)c1nnn2c1COC(c1ccc(Br)cc1)C2 (stereo unspecified) | inactive
CCNC(=O)NC(=O)C(C)Sc1nc(-c2ccccc2)c(-c2ccccc2)o1 (stereo unspecified) | inactive
Cc1nnc(CSc2nnc(Nc3cccc(C)c3C)s2)o1 | inactive
O=C(c1ccc2nccn2c1)N1CCOCC1 | 100 µM (active)
COc1cccc(-c2cn3c(n2)N(C(=O)Cc2ccccc2)CCC3)c1 | inactive
O=C(c1cccnc1)N1CCN(c2cc(-c3ccccc3)[nH]n2)CC1 | inactive
COc1nccnc1NC1CCN(C(=O)CCc2c(C)noc2C)CC1 | 31.6 µM (active)
N#Cc1cccc(Oc2cccc3cccnc23)c1C#N | inactive
Cc1ccc(Nc2n[nH]nc2C(=O)Nc2ccc(C)cc2Cl)cc1 | inactive
C=CCN1CCN(C(=O)C2CCCN(C(=O)c3ccccc3)CCC(=O)NCC2)CC1 (stereo unspecified) | inactive
COc1ccc(C(=O)N[C@H]2C[C@@H]3CC[C@H]2C3)cc1 | inactive
O=C(COc1ccc2c(=O)c(-c3ccccc3)coc2c1)N1CCN(c2ccccn2)CC1 | inactive
CCN1C(=O)C2CC3(CCN(C(=O)c4nccn4C)CC3)CN2C1=O (stereo unspecified) | inactive
O=C(NC1CCCCC1)N1CCCCCC1c1nc(-c2cccnc2)no1 (stereo unspecified) | inactive

SMILES | Potency
O=C(NCc1nnc2ccccn12)C1NCCc2[nH]cnc21 (stereo unspecified) | inactive
COc1ccc2c(c1)C=C(C(=O)NCc1cc(Br)ccc1OC)CO2 | inactive
CCN(C(=O)Cc1coc2ccc(C)cc12)c1ccccc1 | inactive
COc1ccc(OCC2(C)COc3ccc(C(=O)NC4CCOCC4)cc3N2)cc1 (stereo unspecified) | 25.1 µM (active)
CC(C)n1cnnc1CC1CCN(C(=O)CCCc2ccccc2)C1 (stereo unspecified) | inactive
c1cnc2nc(C3CCCCN3)[nH]c2c1 (stereo unspecified) | inactive
Cc1cc(Cl)cc(SCC(=O)O)c1Cl | inactive
COc1ccc(-c2ccc3nnc(CNC(=O)C(C)Oc4ccc(Cl)cc4)n3n2)cc1 (stereo unspecified) | 28.2 µM (active)
COCC(=O)N[C@H]1CO[C@H]2[C@@H]1OC[C@@H]2Nc1nccc(C(C)(C)C)n1 | inactive
CSc1ncc(C(=O)Nc2ccc(Cl)cc2)c(C(F)(F)F)n1 | inactive
CCn1ccc2cc(S(=O)(=O)N3CCC(C(=O)NCC4CCCO4)CC3)ccc21 (stereo unspecified) | inactive
COC(=O)CNC(=O)CNC(=O)c1nn(-c2ccc(OC)cc2)c(=O)c2ccccc12 | inactive
NC(=O)Cn1ccc2cc(OCC3CCN(C(=O)C4CCCC4)CC3)cnc21 | 35.5 µM (active)
CN(Cc1cccc2ccccc12)C1CCc2ccccc21 (stereo unspecified) | inactive
CN(C)C(=O)CN1C(=O)c2ccccc2C1c1cn(C)c2ccccc12 (stereo unspecified) | inactive
CC(=O)N1CC(CO)C2(CCN(C(=O)c3ccccc3Cl)CC2)C1 (stereo unspecified) | inactive
N#Cc1cccc(C2CCN(C(=O)C3CCN(C(=O)C4CC4)CC3)CC2)c1 | inactive
CCc1ccccc1NC(=O)c1cc(C)nc2ccccc12 | inactive
COc1ccc2cc(C(=O)N3CCC(C(C)C(=O)NCCCN4CCCC4)CC3)[nH]c2c1 (stereo unspecified) | inactive
COC(=O)c1ccc(COC(=O)c2ccc(N3CCOCC3)nc2)cc1 | inactive
O=C1c2cnc(-c3ccc(Cl)cc3)nc2OCCN1Cc1ccccc1 | inactive
O=C(Nc1cccnc1)c1ccc2c(c1)OCCN(c1ccccc1)C2 | inactive

SMILES | Potency
Cn1c(CN2CCOCC2)nnc1C1CCN(c2ncccc2C#N)CC1 | 31.6 µM (active)
COc1ccc(CN2CCn3c(nn(-c4ccncc4)c3=O)C2)cc1 | inactive
Cc1nc2c(c(NC3CC3)n1)CCN(C(=O)CCc1cccnc1)CC2 | inactive
CN(C)c1ccc(C(=O)NCc2nnc3cc(-c4nc(C5CC5)no4)ccn23)cc1 | inactive
CCOC(=O)c1oc2cc(OC(C)=O)ccc2c(=O)c1-c1ccc(OC)cc1 | inactive
CC(C)c1nc2c(c(-c3ccc(Cl)cc3)n1)CN(C(=O)c1ccccc1)CC2 | inactive
Cc1cccc(C(=O)N2CCCN(c3nnc4ccccn34)CC2)c1 | 28.2 µM (active)
COc1cccc(CNC(=O)N2CCN(Cc3ccc(Br)s3)CC2)c1 | inactive
O=C(NCc1ccc(Cl)nc1)c1cnn2ncccc12 | 31.6 µM (active)
CC(C)CNC(=O)N1C[C@@H](Oc2cccnc2)C[C@H]1C(=O)N1CCOCC1 | inactive
CN(C)C[C@@H]1CN(S(C)(=O)=O)C[C@H]1NC(=O)c1nn(C)c2ccccc12 | 28.2 µM (active)
N#Cc1ccccc1Sc1ccccc1C(=O)NC1CCCCC1 | inactive
O=C(O)CC/C(=C/c1cccc(Oc2ccc(Cl)cc2)c1)c1nc2ccccc2s1 | inactive
COc1ccc(CNC(=O)c2ccc3oc(C(C)C)nc3c2)cc1 | inactive
CC(C(=O)N1CCc2ccccc21)N(C)CC(=O)Nc1ccc(F)cc1 (stereo unspecified) | inactive
CCCCN1C(=O)NC(c2ccc(OC)cc2)C2=C1COC2=O (stereo unspecified) | inactive
O=C(c1ccc(F)cc1)N1CCN(c2cc(-c3ccc(F)cc3)[nH]n2)CC1 | inactive
Cc1noc(-c2ccccc2NC(=O)C2CC(=O)N(c3cccc(C(F)(F)F)c3)C2)n1 (stereo unspecified) | inactive
O=C1CN(Cc2cc3cc4c(cc3[nH]c2=O)OCO4)CCCN1 | 20 µM (active)
Cn1cnnc1-c1cccc(NC(=O)c2ccc3c(c2)OCO3)c1 | inactive
COCCn1c(-c2cccc(OC)c2)cnc1NC(=O)NCCc1ccccc1 | inactive
CC1CNC(C)(C)C(O)C1 (stereo unspecified) | inactive

SMILES | Potency
O=C(Nc1ccc(-c2nnc3n2CCCC3)cc1)c1ccccn1 | inactive
O=C(CN1CCCCCC1)Nc1ccc(Cl)cc1F | inactive
COc1ccc(C23NCCN2C(=O)c2ccccc23)cc1 (stereo unspecified) | inactive
Cc1cccc(C(C(=O)N2CCN(S(=O)(=O)N(C)C)CC2)N(C)C)c1 (stereo unspecified) | inactive
Cn1nc(C(=O)Nc2nc(-c3cc(F)ccc3F)cs2)c2ccccc2c1=O | inactive
Cc1cc(C)n(CCC(=O)N[C@@H]2CN(S(C)(=O)=O)C[C@H]2CN(C)C)n1 | inactive
COc1cccc(-c2cc(C3CCN(C(=O)Nc4ccccc4C)CC3)[nH]n2)c1 | inactive
C=CCNC(=O)C1N(C(C)C)C(=O)C12CCCC2 (stereo unspecified) | inactive
CC(C)NC(=O)Cc1cccs1 | inactive
O=C1Nc2ccc(Br)cc2C(=O)N2CCN(C(=O)C3CCCCC3)C[C@H]12 | inactive
COc1cccc(NC(=O)C2(C#N)CCCC2)c1 | inactive
COc1nc2ccccc2nc1N1CCC(C(=O)NCc2ccccc2)CC1 | inactive
Brc1ccc(/C=N/N=C/c2ccc(Br)s2)s1 | inactive
Cc1[nH]c2ccc(C(=O)N3CCN(C)CC3)cc2c1C | inactive
CC(C)CCN(CC(=O)NC(N)=O)C1CC1 | inactive
COc1ccc(C(=O)Nc2oc3ccc(Cl)cc3c(=O)c2-c2cc(OC)c(OC)c(OC)c2)cc1 | inactive
COc1ccc(OC2CN(Cc3cccn3C)C2)cc1 | 44.7 µM (active)
CCOc1ccccc1NC(=O)Cn1nnc(C(=O)NCc2cccs2)c1N | inactive
Cn1c(CCN2CCCCC2)nc2cc(NC(=O)c3ccccc3Cl)ccc21 | inactive
Cc1ccc2ncc([N+](=O)[O-])cc2c1 | inactive
Cc1noc(C)c1-c1cnc2[nH]cc(CC(=O)N3CCOCC3)c2c1 | 35.5 µM (active)
O=C(NCCCn1ccnc1)c1ccc(-c2ncc3cnc(-c4cccc(F)c4)cn23)cc1 | 17.8 µM (active)

SMILES | Potency
CCN1CCC(N(Cc2cccs2)C(=O)Nc2cc(Cl)ccc2C(=O)OC)CC1 | inactive
COc1ccccc1NC(=O)C1c2ccccc2C(=O)N(CC(C)C)C12CCCC2 (stereo unspecified) | inactive
COc1ccc(CNC(=O)COC(=O)C(CCSC)N2C(=O)c3ccccc3C2=O)cc1 (stereo unspecified) | inactive
COCC(=O)N[C@H]1C[C@H]2C(=O)Nc3ccc(/C=C/c4ccc(OC)cc4)cc3C(=O)N2C1 | 28.2 µM (active)
COc1ccc(C2=NC(c3ccncc3)=Nc3ccc(Br)cc3N2)cc1 | inactive
O=C(Nc1ccc(F)cc1)C1=C(N2CCCC2)c2ccccc2S1(=O)=O | inactive
COc1cccc2c1CCN=C2C[C@H]1CN(C(=O)C(C)(C)C)CC[C@H]1CC(=O)O | 35.5 µM (active)
N#Cc1cccnc1-c1cccc(C(=O)O)c1 | inactive
CC(c1nc2ccccc2s1)N(C)C(=O)c1cccc(S(=O)(=O)Nc2ccc(Cl)cc2)c1 (stereo unspecified) | inactive
Cc1cnc(C)c(N2CCN(C(=O)C3CCC(=O)N(CCc4cccc(F)c4)C3)CC2)n1 (stereo unspecified) | inactive
COc1ccccc1-c1cc(C(=O)N(C)C)nc2c1cnn2C | 89.1 µM (active)
COc1ccc(-c2csc3c2NC(=O)CC3c2ccc(OCC(N)=O)c(OC)c2)cc1 (stereo unspecified) | inactive
COc1ccc(-c2cc(N3CCC(NC(=O)c4ccc5c(c4)OCO5)CC3)n[nH]2)cc1 | inactive
COc1cccc(C(=O)Oc2ccc(C3(c4ccc(OC(=O)c5cccc(OC)c5)cc4)OC(=O)c4ccccc43)cc2)c1 | inactive
O=C(NCc1nnc2c(-c3nc(C4CC4)no3)cccn12)c1cccnc1 | 25.1 µM (active)
COc1ccc2c(=O)c(Oc3cccc(C)c3)c(C(F)(F)F)oc2c1 | inactive
COc1ccc(CC(=O)NC(CCSC)c2nc3ccccc3[nH]2)cc1 (stereo unspecified) | inactive
CC(C)OCCC(=O)N1CCCC(CN2CCN(c3ccccn3)CC2)C1 (stereo unspecified) | inactive
